12-LOX inh – ALOX12 (human) lipoxygenase inhibition; P18054; purified 12hLO, xylenol orange hydroperoxide absorbance; Potency, µM (doses to about 108 µM), for the others: at the highest dose activity change, negative = inhibition, most hits filed as inhibitors; 580,000 compounds, 1.1% hits; AID 1671190; further: potency means the concentration at half of the fitted maximal effect; on the % scale 0 is the no-effect control and ±100 the full control effect
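Purified human 12hLO (150 nM final) in 25 mM Hepes, 0.01% Triton X-100, pH 7.0 was preincubated 15 min at room temperature with compound. Then 40 uM arachidonic acid was added, 30 min. Hydroperoxide was read by Fe-XO absorbance ratio 573/405 nm.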
Vif-A3F inh – blocks the Vif interaction with APOBEC3F; HeLa A3F-eYFP + Vif (tagged APOBEC3F with the HIV-1 protein that degrades it), YFP fluorescence increase; 390,000 compounds, 0.2% hits; Potency, µM (doses to about 46.1 µM), without a hit: at the highest dose activity, negative = active; further: potency means the concentration at half of the fitted maximal effect; % of control where 0% means no effect; nearly all actives have a fitted effect of over 65% in size
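HeLa cells stably expressing A3F-eYFP plus Vif, plated and incubated overnight at 37 deg C, then exposed to compounds overnight at 37 deg C. Blocked degradation read as raised yellow fluorescence (Ex 488/Em 500-530).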
Vif-APOBEC3G blk – Vif-A3G binding inhibition; 410,000 compounds, 0.076% hits; HeLa A3G-eYFP + Vif (tagged APOBEC3G with the HIV-1 protein that degrades it), YFP fluorescence, overnight; Q9HC16; Potency, µM (top dose mostly 46.1 µM), for the others: at the highest dose activity, negative = active, hits mostly inhibitors; further: potency means the concentration at half of the fitted maximal effect; on the % scale 0 is the no-effect control and ±100 the full control effect; nearly all actives have a fitted effect of over 60% in size
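Read-out is eYFP fluorescence (Ex 488/Em 500-530) from Vif-expressing HeLa A3G-eYFP cells; more signal means A3G escaped Vif-mediated degradation. Cells plated overnight, compound pinned in, incubated overnight at 37 deg C.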
pAkt inh – blocks phosphorylation of Akt; activity change, % for hits at 50 µM; 360,000 compounds, 0.32% hits; AID 651550; Neuro2A IGF-stimulated pAkt S473 HTRF, 20 min; hits give low values; in the data active means activity change below about -80%; inconclusive means mostly about -51% to -80%; further: on the % scale 0 is the no-effect control and ±100 the full control effect
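Neuro2A cells in DMEM with 0.5% FBS, overnight at 37 deg C, given compound at single 50 µM final, then IGF (6 nM final) for 20 min at 37 deg C. Lysed; phospho-Akt Ser473 by HTRF after 24 h, 665/615 ratio.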
PTAP TSG101 blk – blocks PTAP/TSG101 interaction to inhibit HIV-1 budding. Fluorescence polarization, FITC-PTAP peptide / Tsg101 binding. Potency, µM (doses to about 115 µM), for inactives: at the highest dose activity change, negative = inhibition, usual class: inhibitors. 340,000 tested, under 10 active; active means well fitted inhibition curve with a large enough effect in the main read-out, with a control signal flat, not every such curve was filed as active; inconclusive means small, poorly fitted or top-dose-only effect, or effect the other way, or a change in a side signal; inactive means no such curve, though single readings can be large or run the other way; further: potency means the concentration at half of the fitted maximal effect; % of control where 0% means no effect
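Fluorescence polarization binding of Tsg101 binding domain (10 uM final) to FITC-labeled PTAP peptide (50 nM final) in HEPES pH 7.5 buffer with NaCl, Tween 20, EDTA, TCEP. Compounds added before peptide; binding 20 min at RT.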
ASM inhibitor – inhibitors of human secretory acid sphingomyelinase. P17405. placental ASM, HMU-PC fluorogenic substrate, 60 min. Potency, µM (series often up to 57.5 µM), inactives show top-dose activity change, negative = inhibition, usual class: inhibitors. 340,000 compounds, 0.006% hits; further: potency means the concentration at half of the fitted maximal effect
Target sequence (P17405 47-631 limits assumed): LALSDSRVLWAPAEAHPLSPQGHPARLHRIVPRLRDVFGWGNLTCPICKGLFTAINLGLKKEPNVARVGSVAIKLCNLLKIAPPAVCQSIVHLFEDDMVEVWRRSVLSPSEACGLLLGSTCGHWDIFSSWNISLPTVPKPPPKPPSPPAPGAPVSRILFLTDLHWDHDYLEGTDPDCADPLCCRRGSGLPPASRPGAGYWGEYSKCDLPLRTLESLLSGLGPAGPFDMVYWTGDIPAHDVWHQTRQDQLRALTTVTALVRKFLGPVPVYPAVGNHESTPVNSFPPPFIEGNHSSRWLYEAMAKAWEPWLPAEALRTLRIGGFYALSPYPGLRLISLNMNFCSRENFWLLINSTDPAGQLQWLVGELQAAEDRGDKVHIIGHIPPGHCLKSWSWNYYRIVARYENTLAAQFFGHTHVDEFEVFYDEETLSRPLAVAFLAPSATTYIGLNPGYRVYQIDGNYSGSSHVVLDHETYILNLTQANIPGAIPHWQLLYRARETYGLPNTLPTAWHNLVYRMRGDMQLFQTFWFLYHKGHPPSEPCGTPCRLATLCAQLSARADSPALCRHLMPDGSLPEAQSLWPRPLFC
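Human placenta-derived ASM preincubated with compound 10 min at room temperature, then reacted with 9 uM (final) fluorogenic HMU-PC substrate for 60 min at 37 C. Stop solution raises pH to 10; fluorescence read at Ex 386/Em 447 nm.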
* = called active by the depositor. This is a sample that favours compounds with a hit; in the whole collection about 1.4% have one here. Unless noted, the call rests on the fitted dose curve; in most records, active means well fitted curve in the direction sought with a large enough effect; inconclusive means small, poorly fitted or top-dose-only effect, or another doubt; inactive means no such curve, though single readings can be large; an effect the other way counts as inactive or inconclusive.

Results for CCn1cc(/C=C/C(=O)NCc2c(C)nn(C)c2C)cn1 ?
12-LOX inh: -10%; Vif-A3F inh: -14%; Vif-APOBEC3G blk: 2%; pAkt inh: -107%*; ASM inhibitor: -1%

What do the screens show for `O=C(c1cc(-c2ccco2)on1)N1CCc2ccccc2C1`?
12-LOX inh: 18µM*; Vif-A3F inh: -12%; Vif-APOBEC3G blk: -2%; pAkt inh: inactive; PTAP TSG101 blk: -2%; ASM inhibitor: -2%

How did O=C(NC(=S)N1CCCCC1)C12CC3CC(CC(C3)C1)C2 do in these assays?
12-LOX inh: 0%; Vif-A3F inh: 3%; Vif-APOBEC3G blk: 1%; pAkt inh: inactive; PTAP TSG101 blk: -6%; ASM inhibitor: -1%

What do the screens show for `CC(C)c1ccc2cc(C(=O)N(C)Cc3ccco3)[nH]c2c1`?
12-LOX inh: 10%

What do the screens show for `CCOC(=O)C(C)Sc1nc2c(c(=O)[nH]c(=O)n2C)n1CCc1ccccc1` (stereo unspecified)?
12-LOX inh: 0%; Vif-A3F inh: -1%; Vif-APOBEC3G blk: 1%; pAkt inh: -103%*; PTAP TSG101 blk: -5%; ASM inhibitor: 2%

What do the screens show for `Cc1cccc(NC(=S)N/N=C/c2ccc([N+](=O)[O-])s2)c1`?
12-LOX inh: inconclusive; Vif-A3F inh: 0%; Vif-APOBEC3G blk: inconclusive; pAkt inh: inactive; PTAP TSG101 blk: -5%; ASM inhibitor: -16%

How did Cc1cc2ccccn2c1C(=S)NC(=O)c1ccccc1 do in these assays?
12-LOX inh: 22µM*; Vif-A3F inh: 1%; Vif-APOBEC3G blk: 1%; pAkt inh: inactive; PTAP TSG101 blk: 0%; ASM inhibitor: -2%

How did COc1cc(-n2c(C)nc3cc(C(=O)NCC4CCCO4)ccc32)cc(OC)c1OC (stereo unspecified) do in these assays?
12-LOX inh: 6%; Vif-A3F inh: 5%; Vif-APOBEC3G blk: -2%; pAkt inh: inactive; PTAP TSG101 blk: -5%; ASM inhibitor: 3%

How did CCNC(=O)C1CCN(Cc2nnnn2-c2ccccc2)CC1 do in these assays?
12-LOX inh: 11%

How did CCOC(=O)c1cc(-c2ccccc2C)nn1Cc1cc(CC)no1 do in these assays?
12-LOX inh: 7.9µM*; Vif-A3F inh: 0%; Vif-APOBEC3G blk: 0%; pAkt inh: inactive; PTAP TSG101 blk: 2%; ASM inhibitor: -1%

How did CC(C)CC(C(=O)O)C(C)CC(=O)Nc1ccn(-c2ccccc2)n1 (stereo unspecified) do in these assays?
12-LOX inh: 17%; Vif-A3F inh: -19%; Vif-APOBEC3G blk: -5%; pAkt inh: -108%*; PTAP TSG101 blk: 0%; ASM inhibitor: 0%

How did c1ccc2c(-c3nc4ccccc4[nH]3)cccc2c1 do in these assays?
12-LOX inh: 22%; Vif-A3F inh: 0%; Vif-APOBEC3G blk: 6.3µM*; pAkt inh: inactive

What do the screens show for `Nc1ccc2c(N3CCCCC3)ncnc2c1`?
12-LOX inh: 42%

What do the screens show for `COc1ccc(C2=CC(c3ccc(N(C)C)cc3)n3nnnc3N2)cc1` (stereo unspecified)?
12-LOX inh: inconclusive; Vif-A3F inh: 11µM*; Vif-APOBEC3G blk: inconclusive

How did O=c1[nH]c(=S)[nH]nc1Cc1ccc(Cl)c(Cl)c1 do in these assays?
12-LOX inh: 6.3µM*; Vif-A3F inh: inconclusive; Vif-APOBEC3G blk: 2%; pAkt inh: inactive; PTAP TSG101 blk: -9%; ASM inhibitor: 3%

How did O=S(=O)(NCc1ccc(N2CCOCC2)nc1)c1cc(C(F)(F)F)cc(C(F)(F)F)c1 do in these assays?
12-LOX inh: 7.1µM*

Results for Cn1cc(C(C(=O)O)N2CCCC2)c2cc(C(=O)O)ccc21 (stereo unspecified) ?
12-LOX inh: -9%

How did CN(C)CCCN(C(=O)/C=C/c1cccs1)c1nc2ccc(F)cc2s1 do in these assays?
12-LOX inh: inconclusive; Vif-A3F inh: 11µM*; Vif-APOBEC3G blk: inconclusive; pAkt inh: inactive; PTAP TSG101 blk: 24%; ASM inhibitor: -4%
